Screening data (PubChem)
The list is not random: actives were taken first. Their share in the collection is about 2%.
Mcl1-Bid inh: Mcl-1/Bid interaction inhibition | inhibition, % at 21.7 µM | 220,000 tested, 0.97% active | TR-FRET Mcl-1/Bid-Dy647 peptide binding, 1536-well | Q07820 | AID 1021;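 active = compounds that cut the binding signal by more than half at the single screening dose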;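 also: His-tagged Mcl-1 with europium anti-His antibody binding Bid BH3 peptide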
Target sequence (Q07820 whole entry, looked up): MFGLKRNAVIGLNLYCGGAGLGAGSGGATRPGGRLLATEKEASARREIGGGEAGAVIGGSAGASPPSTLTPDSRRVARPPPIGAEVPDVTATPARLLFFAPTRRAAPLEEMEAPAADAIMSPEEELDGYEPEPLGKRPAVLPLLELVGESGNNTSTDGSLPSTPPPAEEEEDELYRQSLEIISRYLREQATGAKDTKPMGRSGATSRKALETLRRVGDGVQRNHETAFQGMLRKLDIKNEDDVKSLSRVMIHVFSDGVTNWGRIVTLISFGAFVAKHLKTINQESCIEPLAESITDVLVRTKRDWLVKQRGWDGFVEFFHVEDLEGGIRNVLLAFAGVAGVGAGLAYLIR
Mcl1-Noxa inh: Mcl-1/Noxa interaction inhibition; inhibition, % at 21.7 µM; 220,000 tested, 1.5% active; TR-FRET Mcl-1/Noxa peptide binding, 2 h; AID 1022; Q07820;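 active = compounds that cut the protein-peptide binding signal by more than 50% relative to plate controls in a single-dose test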;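 also: His-tagged Mcl-1 with rhodamine Noxa BH3 peptide and terbium anti-His antibody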
Bim-Mcl-1: inhibitors of Bim-Mcl-1 interaction, human; Bead-based flow cytometry, Bim peptide-Mcl-1 binding; inhibition, % at 10 µM; Q07820; AID 1009; 190,000 tested, 0.1% active; in the data active = inhibition above about 40%
MCL1 BIM primary: inhibitors of human MCL1 binding to BIM-BH3 peptide. Q07820. GST-MCL1 / FITC-Bim-BH3 fluorescence polarization. inhibition, % at 10.9 µM. 320,000 tested, 0.68% active. AID 2057;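 active = inhibition above the mean inhibition of all tested compounds plus 3 SD, set per campaign, cut at about 40% in these data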;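 also: higher means more loss of mP so more displacement of Bim peptide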
Large screens that a line does not name were inactive.

O=C(Nc1ccncc1)c1ccc2ncsc2c1	none (no result: Mcl1-Bid inh, Mcl1-Noxa inh, Bim-Mcl-1)
CC(CCc1ccccc1)N1CCN(Cc2ccccc2)CC1 (stereo unspecified)	none
O=c1[nH]c(SCc2nc3c(cnn3-c3ccccc3)c(=O)[nH]2)nc2ccccc12	none (no result: MCL1 BIM primary)
FC(F)(F)c1cnc(COc2ccc(Cl)cc2Cl)c(Cl)c1	none (no result: Bim-Mcl-1)
Oc1ccc(Nc2nc(NCC3CCCO3)c3ccccc3n2)cc1 (stereo unspecified)	Mcl1-Noxa inh 54.6 (no result: MCL1 BIM primary)
O=C(COC(=O)CC(NC(=O)c1ccccc1Cl)c1ccccc1)Nc1cccc(F)c1 (stereo unspecified)	Mcl1-Bid inh 72
N#C/C(=C\c1ccc(C(=O)O)cc1)c1nc2sc3c(c2c(=O)[nH]1)CCCC3	Mcl1-Noxa inh 74 (no result: Bim-Mcl-1, MCL1 BIM primary)
CC(C)c1[nH]nc2c1C(c1cccnc1)C(C#N)=C(N)O2 (stereo unspecified)	Mcl1-Bid inh 92
Cc1nnc(NC(=O)COc2ccc3c(C)cc(=O)oc3c2)s1	Mcl1-Noxa inh 79
Cc1cc(Nc2ccc(O)cc2)ccc1N	MCL1 BIM primary 41 (no result: Mcl1-Bid inh, Mcl1-Noxa inh, Bim-Mcl-1)
COc1cc(C(=O)O)c([N+](=O)[O-])c(OC)c1OC	none (no result: Bim-Mcl-1)
O=C(Nc1cc2c(oc1=O)CCCC2=O)c1ccc(Cl)cc1	Mcl1-Noxa inh 57
Cc1ccc(-n2c(O)c(/C=N/Nc3ccc(S(=O)(=O)N4CCOCC4)cc3[N+](=O)[O-])c3ccccc3c2=O)c(C)c1	Mcl1-Noxa inh 78
CCS(=O)(=O)N1CCN(C(C)CCc2ccccc2)CC1 (stereo unspecified)	Mcl1-Bid inh 77, Mcl1-Noxa inh 91
Cc1ccc(CN2C(=O)N/C(=C\c3ccc(-c4ccc(C(=O)O)cc4C)o3)C2=O)cc1	Mcl1-Noxa inh 57 (no result: Bim-Mcl-1)
COc1ccccc1NS(=O)(=O)c1ccc(C(=O)OCC(=O)NCc2ccco2)cc1	Mcl1-Noxa inh 55
Cc1ccc2nc(NC(=O)C3CCCN3C(=O)OC(C)(C)C)sc2c1 (stereo unspecified)	none
CCn1cc(S(=O)(=O)N2CCc3ccccc3C2)cn1	none (no result: Mcl1-Bid inh, Mcl1-Noxa inh, Bim-Mcl-1)
CC(=O)N1CCc2cc(S(=O)(=O)CCC(=O)Nc3ccc(Cl)cc3F)ccc21	none (no result: Mcl1-Bid inh, Mcl1-Noxa inh, Bim-Mcl-1)
Cc1c(CC(=O)O)c(=O)oc2cc(OCc3ccc(Br)cc3)ccc12	none (no result: Mcl1-Bid inh, Mcl1-Noxa inh, Bim-Mcl-1)
CC[C@H](C)NC(=O)c1ccc(Cn2c(=S)[nH]c3c([nH]c4ccc(OC)cc43)c2=O)cc1	Mcl1-Noxa inh 76
COc1ccc(C)cc1NC(=O)CO/N=C(\N)CC(=O)NC1CCCCC1	none (no result: Mcl1-Bid inh, Mcl1-Noxa inh, Bim-Mcl-1)
Cc1cc(Nc2ccccc2)nc(-c2ccccc2O)n1	none
CN(c1ccc(F)cc1)S(=O)(=O)c1ccc2[nH]cc(C(=O)O)c(=O)c2c1	Mcl1-Bid inh 58
O=C(Nc1n[nH]c(C(F)(F)F)n1)C1CC1	Bim-Mcl-1 43
CCOc1ccc(-c2nnc(SCC(=O)O)n2Cc2ccccc2)cc1	none (no result: Mcl1-Bid inh, Mcl1-Noxa inh, Bim-Mcl-1)
Cc1ccc(-c2csc(NC(=O)c3ccno3)n2)cc1	Mcl1-Noxa inh 55.8
CCCCNC(=O)c1ccc(Cn2c(=S)[nH]c3c([nH]c4ccc(OC)cc43)c2=O)cc1	none
COc1ccc(CNC(=O)CN(Cc2ccco2)C(=O)CCC(=O)Nc2ccccn2)cc1	none (no result: Mcl1-Bid inh, Mcl1-Noxa inh, Bim-Mcl-1)
C=CCC1(CC=C)CCCN1C(=O)Cn1nnnc1CN(C)C(C)C	none (no result: Mcl1-Bid inh, Mcl1-Noxa inh, Bim-Mcl-1)
Cc1occc1C(=O)NNC(=O)Nc1ccc([N+](=O)[O-])cc1	Mcl1-Bid inh 82
COc1ccc2[nH]c3c(=O)n(Cc4ccc(C(=O)NCC5CCCO5)cc4)c(=S)[nH]c3c2c1 (stereo unspecified)	Mcl1-Noxa inh 62
Cc1ccccc1C1(CCN2CCCCC2)CCOC(C)(C)C1 (stereo unspecified)	none
CCN(CC)c1ccc(NC(=O)CN2CCN(CC(=O)Nc3ccccc3F)CC2)cc1	Mcl1-Noxa inh 55
CCOC(=O)C1CCCN(C(=O)CCc2nc3sc4c(c3c(=O)[nH]2)CCCC4)C1 (stereo unspecified)	none (no result: Mcl1-Bid inh, Mcl1-Noxa inh, Bim-Mcl-1)
O=c1c(O)c(-c2cccs2)oc2ccc(Cl)cc12	MCL1 BIM primary 41.7
Cc1cccc(/N=C/c2sc3ccccc3c2O)n1	Mcl1-Noxa inh 82 (no result: Bim-Mcl-1)
COc1cc(C(=O)OCn2nnc3ccccc3c2=O)cc(OC)c1OC	Mcl1-Bid inh 62
COc1ccc2[nH]c3c(NCCC4=CCCCC4)ncnc3c2c1	none (no result: MCL1 BIM primary)
COc1ccc(N2CCN(C(CNS(=O)(=O)c3ccc4c(c3)OCCO4)c3ccco3)CC2)cc1 (stereo unspecified)	Bim-Mcl-1 52
CN1N=C(C(=O)N2CCCC(C(=O)c3cccc(C(F)(F)F)c3)C2)CCC1=O (stereo unspecified)	Bim-Mcl-1 48.0
O=C(c1ccccc1)N1CCN(C2CC3CCC2C3)CC1 (stereo unspecified)	Mcl1-Bid inh 57
COc1cc(/C=C(\NC(=O)c2cc(OC)c(OC)c(OC)c2)C(=O)NC(C(=O)O)c2ccccc2)cc(OC)c1OC (stereo unspecified)	none (no result: Mcl1-Bid inh, Mcl1-Noxa inh, Bim-Mcl-1)
COc1ccc(C(c2c(O)cc(C)oc2=O)c2c(O)cc(C)oc2=O)cc1	Mcl1-Noxa inh 76.2
C=CCn1c(=O)/c(=C2/SC(C)=C(C)N2CC)s/c1=C1/C(=O)N(CC)C(=S)N1c1ccccc1	Mcl1-Bid inh 59
O=C(O)c1ccc(-c2ccc(/C=C3\NC(=O)N(Cc4ccc(Cl)cc4)C3=O)o2)cc1	Mcl1-Noxa inh 61 (no result: Bim-Mcl-1, MCL1 BIM primary)
CC1CC(C)(C)CC2(C1)NC(=O)N(CC(=O)Nc1cc([N+](=O)[O-])ccc1F)C2=O (stereo unspecified)	none (no result: Mcl1-Bid inh, Mcl1-Noxa inh, Bim-Mcl-1)
O=C(Nc1ccc(S(=O)(=O)Nc2ncccn2)cc1)c1nn(Cc2ccccc2)c(=O)c2ccccc12	none (no result: Bim-Mcl-1)
Cc1nc2cc(C)c(C)cc2s1	none
COc1cccc(NC(=O)c2ccncc2)c1	none
c1ccc(Oc2nc3ccccc3n3cccc23)cc1	Mcl1-Bid inh 67
Cc1ccccc1CN1CCN(S(=O)(=O)c2ccc(F)cc2)CC1	Mcl1-Bid inh 60
O=C(CCN1C(=O)c2ccccc2C1=O)Nc1ccc(-c2nc3ccccc3s2)cc1	none
CCOc1ccc(NC(=O)N(CCN2CCOCC2)Cc2ccc3c(c2)CCCN3CC)cc1	Mcl1-Noxa inh 78
CCCOc1ccc(C(=O)CCCC(=O)c2ccc(OCCC)cc2)cc1	none (no result: Mcl1-Bid inh, Mcl1-Noxa inh, Bim-Mcl-1)
Cc1cccc(C(=O)Nc2ccnc(-c3cccnc3)n2)c1	Mcl1-Bid inh 91
CN(C)C(=O)c1ccccc1NC(=O)Cc1cccc2ccccc12	none (no result: Mcl1-Bid inh, Mcl1-Noxa inh, Bim-Mcl-1)
O=S(=O)(Cc1ccccc1Cl)NCCc1ccc(F)cc1	none (no result: Mcl1-Bid inh, Mcl1-Noxa inh, Bim-Mcl-1)
O=C(c1ccccc1)N1CCN(C2CCCCCC2)CC1	Mcl1-Bid inh 66
CCOC(=O)c1c(NC(=O)COC(=O)Cn2c(C)nc3ccccc32)sc2c1CCCC2	Mcl1-Bid inh 56
O=C(Nc1nccs1)c1cccc(N2C(=O)c3cccc4c([N+](=O)[O-])ccc(c34)C2=O)c1	Mcl1-Bid inh 101, Mcl1-Noxa inh 93, MCL1 BIM primary 47
Cc1ccc(C(NC(=O)C(C)C)c2cc([N+](=O)[O-])c3cccnc3c2O)cc1 (stereo unspecified)	none
CC(C)N(Cc1ccccc1)C(=O)CN1C(=O)NC(Cc2ccccc2)(c2ccccc2)C1=O (stereo unspecified)	none (no result: Mcl1-Bid inh, Mcl1-Noxa inh, Bim-Mcl-1)
COc1ccc(NC(=O)Nc2c(C)n(C)n(-c3ccccc3)c2=O)c(OC)c1	none (no result: Mcl1-Bid inh, Mcl1-Noxa inh, Bim-Mcl-1)
O=c1c(C(c2c(O)nc3n(c2=O)CCS3)c2cccc3ccccc23)c(O)nc2n1CCS2	Mcl1-Noxa inh 53
Cc1ccc(S(=O)(=O)c2cc3c(=O)n4cccc(C)c4nc3n(Cc3ccncc3)c2=N)cc1	none (no result: Mcl1-Bid inh, Mcl1-Noxa inh, Bim-Mcl-1)
COc1cccc(/C=N/Nc2nn3cnnc3c3ccccc23)c1	none (no result: Mcl1-Noxa inh)
COc1ccc(C(=O)Nc2cccc(/C=C/c3nc4ccccc4c(=O)[nH]3)c2)cc1	Mcl1-Noxa inh 57 (no result: Bim-Mcl-1)
